Assay outcomes deposited in PubChem BioAssay by National Center for Advancing Translational Sciences (NCATS).
TDP1 block: blocks human tyrosyl-DNA phosphodiesterase 1; Q9NUW8; recombinant TDP1, AlphaScreen DNA substrate cleavage; Potency, µM (top dose mostly 130 µM), without a hit: at the highest dose activity change, negative = inhibition, hits mostly inhibitors; 350,000 tested, 0.28% active; further: nearly all actives have a fitted effect of over 40% in size
Target sequence (Q9NUW8 whole entry, looked up): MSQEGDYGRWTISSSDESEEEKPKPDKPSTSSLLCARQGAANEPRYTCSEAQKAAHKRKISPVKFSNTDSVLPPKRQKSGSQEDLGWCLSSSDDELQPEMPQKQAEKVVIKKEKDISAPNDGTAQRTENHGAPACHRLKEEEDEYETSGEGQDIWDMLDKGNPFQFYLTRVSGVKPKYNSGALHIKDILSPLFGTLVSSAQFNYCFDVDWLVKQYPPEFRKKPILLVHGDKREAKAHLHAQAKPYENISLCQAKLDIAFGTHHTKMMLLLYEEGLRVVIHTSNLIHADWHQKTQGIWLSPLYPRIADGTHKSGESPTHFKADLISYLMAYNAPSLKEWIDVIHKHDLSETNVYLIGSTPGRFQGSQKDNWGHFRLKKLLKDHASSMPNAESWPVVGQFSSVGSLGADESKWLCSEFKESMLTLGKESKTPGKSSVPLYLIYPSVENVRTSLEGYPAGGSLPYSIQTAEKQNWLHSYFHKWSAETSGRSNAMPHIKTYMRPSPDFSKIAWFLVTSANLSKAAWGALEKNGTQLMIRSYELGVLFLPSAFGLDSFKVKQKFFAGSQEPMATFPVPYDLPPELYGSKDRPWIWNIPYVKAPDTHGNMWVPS
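AlphaScreen read-out: signal falls as enzyme removes the 3' tyrosine-FITC from a 5'-biotinylated DNA oligo (15 nM, 5 min, RT). Enzyme was E. coli-made recombinant Tdp1 at 1 nM, exposed to compound for 15 min beforehand; beads 10 ug/ml, 10 min.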
DT40 TDP1 no CPT: qHTS for Inhibitors of human tyrosyl-DNA phosphodiesterase 1 (TDP1): qHTS in cells in absence of CPT; DT40 Tdp1-/- hTDP1 cells, no CPT, ATP luminescence, 48 h; Potency, µM (titrated, usually from 46.2 µM), inactives show at the highest dose activity change, negative = growth inhibition, most hits filed as inhibitors; 420,000 tested, 15% active; AID 686978, 2013; further: nearly all actives have a fitted effect of over 55% in size
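Stably hTDP1-transfected Tdp1-null chicken DT40 cells were treated with library compounds minus camptothecin and grown for at least 48 hr at 37 °C, after which cellular ATP was quantified by luminescence.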
VDR inhibitor: vitamin D3 receptor (human) inhibition | P11473 | VDR-SRC2-3 peptide fluorescence polarization, 2 h | Potency, µM, without a hit: max response, negative = inhibition, hits mostly inhibitors | 400,000 tested, 0.93% active | AID 504847
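Two reagent solutions held at 4 deg C in the dark were dispensed, compounds pinned at 23 nl, and the mixture incubated 2 h at room temperature. Read-out: fluorescence polarization of VDR–SRC2-3 peptide binding.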
PLK1 PBD block: PLK1 (human) polo-box domain binding inhibition | P53350 | Plk1 PBD binding of FITC phosphopeptide, fluorescence polarization | Potency, µM, without a hit: max response, negative = inhibition, most hits filed as inhibitors | 360,000 tested, 2.8% active | AID 720504; further: series mostly up to about 57 µM; nearly all actives have a fitted effect of over 65% in size
DT40 TDP1 CPT: DT40-hTDP1 cell growth loss with CPT | chicken DT40 Tdp1-/-;hTDP1 cells + 20 nM CPT, ATP luminescence, 48 h | Potency, µM (series often up to 46.2 µM), without a hit: at the top dose activity change, negative = growth inhibition, hits mostly inhibitors | 420,000 tested, 12% active; further: nearly all actives have a fitted effect of over 55% in size
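Chicken DT40 Tdp1-/- cells stably complemented with human TDP1 were seeded at 400 cells/well in medium containing 20 nM camptothecin, exposed to pin-transferred compounds, and grown at 37 °C for at least 48 hr. Viability was read as ATP luminescence.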
GCN5L2 inh: blocks human GCN5L2 histone acetyltransferase | Potency, µM (doses to about 58.9 µM), without a hit: at the highest dose activity change, negative = inhibition, most hits filed as inhibitors | Q92830 | GCN5L2 HAT assay, ThioGlo1 CoA-SH fluorescence | 390,000 tested, 0.21% active
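Enzyme at 20nM final was mixed with library compounds for 15 min at room temperature. Peptide H3(1-25) at 75uM, acetyl-CoA at 70uM and ThioGlo1 at 50uM were then added. Plates were read immediately and after 20 min (Ex340nm/Em540nm).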
An asterisk follows results filed as active; ? = inconclusive; . = no result given; [ ] = remark or other dose. An excerpt weighted towards active compounds, which were near 18% of everything screened. The call rests on the fitted dose curve; in most records, active means well fitted curve in the direction sought with a large enough effect; inconclusive means small, poorly fitted or top-dose-only effect, or another doubt; inactive means no such curve, though single readings can be large; an effect the other way counts as inactive or inconclusive. On the % scale 0 is the no-effect control and ±100 the full control effect; potency means the concentration at half of the fitted maximal effect.

SMILES	TDP1 block	DT40 TDP1 no CPT	VDR inhibitor	PLK1 PBD block	DT40 TDP1 CPT	GCN5L2 inh
Clc1ccccc1CN1CCN(/N=C/c2ccncc2)CC1	-2%	16µM*	0%	-3%	13µM*	3%
Cc1ccc(NNC(=O)Nc2ccc(Cl)cc2)nn1	.	?	18µM*	6µM*	21µM*	-2%
CCc1ccc(OCC2c3cc(OC)c(OC)cc3CCN2C(=O)COc2ccccc2)cc1 (configuration not stated)	8%	16µM*	9%	.	?	0%
Cc1ccc(S(=O)(=O)N2CCN(CC(=O)NC3CCCc4ccccc43)CC2)cc1C (configuration not stated)	8%	18µM*	9%	-10%	?	-5%
CN(C)C1(CNC(=O)C2CCN(S(=O)(=O)c3cccc(C(F)(F)F)c3)CC2)CCCCC1	4%	-25%	-10%	1%	-4%	0%
COc1cccc2c1c(NC(=O)Nc1ccc(F)cc1F)nn2C	0%	3%	3%	5%	0%	-20%
CC(=O)c1ccc(N2CCN(c3ncnc4c3nc3n4CCCC3)CC2)cc1	5%	?	12%	.	?	-9%
CCO[C@@H]1OC(C(=O)N2CCN(Cc3ccc4c(c3)OCO4)CC2)=C[C@H](C2CCCCC2)[C@H]1CCCO	8%	?	-13%	-10%	21µM*	-3%
O=C(COC(=O)c1ccco1)c1ccccc1	10%	4%	14%	-7%	-19%	1%
Cc1ccc(S(=O)(=O)N2CCC[C@H]2C(=O)OCC(=O)c2ccc3c(c2)NC(=O)CO3)cc1	2%	7%	?	27µM*	-18%	-17%
CCN1C(=O)[C@H]2[C@@H](c3ccc(C)cc3)N[C@]3(CCCN(Cc4ccco4)C3=O)[C@H]2C1=O	.	?	.	-8%	-27%	.
COc1cc(NC(=O)CSc2ccc(-c3sc(C)nc3C)nn2)cc(OC)c1	0%	18µM*	8%	.	21µM*	-2%
CCC(CC)C(=O)N(C)c1c(C)nc2c(OCc3ccccc3C)cccn12	.	7.3µM*	.	-11%	6.5µM*	.
O=S(=O)(O)c1c(NS(=O)(=O)c2ccccc2)ccc2ccccc12	3%	.	2%	.	.	.
Cc1cccc(CN2CCC(CNC(=O)Cn3ncc4c([nH]c5ccc(C)cc54)c3=O)CC2)c1	-1%	?	11%	.	?	22%
COc1ccc(-c2cn3c(n2)sc2cc(C(=O)NCCCN4CCCCC4)ccc23)cc1	-3%	0.73µM*	3%	.	1µM*	-10%
CN(C)c1ccc(C(C[N+](=O)[O-])c2c(N)n(C)c(=O)n(C)c2=O)c(F)c1C#N (configuration not stated)	.	2.1µM*	?	-25%	2.3µM*	-2%
Cc1cccc(C(=O)N(Cc2ccc(C)o2)C2CCS(=O)(=O)C2)c1 (configuration not stated)	5%	12%	-4%	4%	-1%	-1%
Cc1cc(=O)n(C)c(=O)n1CCCCCCOc1cccc([N+](=O)[O-])c1	0%	16µM*	-2%	-2%	26µM*	5%
C/C(=N\NC(=O)CSc1nc2ccccc2s1)c1ccco1	8%	?	-1%	-10%	?	-6%
CCOC(=O)C1(Cc2cccc(OC)c2)CCN(CC=C(C)C)CC1	-3%	16µM*	-15%	-6%	?	-5%
OC1CCCN(c2c3c(nc4cc(-c5cccc(F)c5)nn24)CCCC3)C1 (configuration not stated)	2%	?	-4%	-1%	23µM*	-25%
CCN(CC)S(=O)(=O)c1ccc(N2CCN(CCOc3ccc(OC)cc3)CC2)nc1	16%	21µM*	-1%	-7%	18µM*	-3%
COC(=O)c1ccc(NC(=O)N2CCC(CN3CCc4ccccc4C3)CC2)cc1	4%	-27%	21%	.	?	-3%
Cc1ccc(-c2csc(NC(=O)CSc3nnc4c(n3)[nH]c3ccccc34)n2)cc1	5%	5.8µM*	-3%	-6%	13µM*	-8%
SMILES	TDP1 block	DT40 TDP1 no CPT	VDR inhibitor	PLK1 PBD block	DT40 TDP1 CPT	GCN5L2 inh
CCn1ncc(Br)c1C(=O)Nc1ccccc1OC	-2%	-29%	-12%	21µM*	-10%	-12%
O=C(Nc1cccc(C(F)(F)F)c1)C1CCCN(S(=O)(=O)c2cccc3nonc23)C1 (configuration not stated)	-2%	?	4%	.	?	-7%
O=C(c1ccc(F)cc1Cl)N1CCN(S(=O)(=O)c2cccs2)CC1	2%	-20%	6%	-8%	-17%	-4%
CCCn1c(CCC(=O)Nc2cccc(C)c2C)nc2cccnc21	4%	?	?	.	-30%	1%
CCC1=C2CC[C@H]3C(=O)N(CC)C(=O)[C@H]3[C@H]2[C@@]2(Cc3ccccc3)C(=O)N(CCOC)C(=O)N2C1=O	4%	.	.	.	.	.
Cc1[nH]n2c(=O)cc(-c3ccccc3Cl)nc2c1-c1ccccc1	14%	2.6µM*	-21%	.	9.2µM*	1%
Cc1c(C(=O)N(C)C2CCCCC2)sc2nc3ccc(N)cc3n12	10%	.	-28%	.	.	3%
CCN(CC)S(=O)(=O)c1ccc(C(=O)Nc2nnc(COC)o2)cc1	5%	7%	16%	-7%	2%	-3%
CCCCNC(=O)C(CC)Sc1nnc(-c2ccc(F)cc2)c(-c2ccc(F)cc2)n1 (configuration not stated)	6%	?	2%	.	?	0%
O=C(CN1CCN(c2ccccc2O)CC1)Nc1ccnn1C1CCCC1	0%[56.1 µM]	21µM*	45%	-10%	21µM*	-6%
O=C(N/N=C/c1ccccc1Cl)c1n[nH]c2c1CCCC2	6%	?	12%	5%	-26%	-2%
CCc1nc2c(OCc3ccc(F)cc3)cccn2c1N(C)C(=O)c1ccco1	.	?	.	-10%	-18%	.
COc1ccc(C(=O)N2C=Cc3ccccc3C2C#N)cc1 (configuration not stated)	.	-24%	.	1%	0%	.
CN(C)S(=O)(=O)n1cc(/C=C(\NC(=O)c2ccccc2Cl)C(=O)NCCCn2ccnc2)c2ccccc21	2%	29µM*	-16%	0%	18µM*	-3%
